Source: PubChem
SW480 rerep: A quantitative high throughput screen for small molecules that induce DNA re-replication in SW480 colon adenocarcinoma cells | SW480 DNA re-replication, Hoechst DNA content imaging, 48 h | Potency, µM (top dose mostly 46.1 µM), for the others: top-dose re-replication activation, hits mostly activators | 1.8% of 340,000 active; further: % of control where 0% means no effect; nearly all actives have a fitted effect of over 55% in size
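Per well, 250 cells were exposed to pinned compound for 48 hr. Nuclear DNA was visualised with Hoechst (40 min, 37 C) and total object intensity recorded by fluorescence scanning.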
KB-V1 cytotox: qHTS assay for MDR1-selective chemotherapeutics: Primary screen using the drug-selected MDR subline cells KB-V1; KB-V1 MDR cells viability, CellTiter-Glo, 72 h; Potency, µM (series often up to 46.1 µM), most hits filed as cytotoxic; 3.4% of 400,000 active; further: on the % scale 0 is the no-effect control and ±100 the full control effect; nearly all actives have a fitted effect of over 60% in size
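Following 72 h at 37 degrees C with compound, KB-V1 cell viability was read by CellTiter-Glo luminescence, medium being phenol-red-free DMEM plus 10% FBS; concentration-response parameters came from normalized, curve-fitted qHTS data.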
HT1080 IDH1KD tx: qHTS for induction of synthetic lethality in tumor cells producing 2HG: qHTS for the HT-1080-IDH1KD cell line; AID 686971, 2013; Potency, µM (titrated, usually from 46.1 µM), for the others: at the top dose activity, negative = toxicity, most hits filed as cytotoxic; 2% of 360,000 active; HT-1080 IDH1 knockdown viability, ATP luminescence, 48 h;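 further: 0% = DMSO wells and -100% = cell-free medium wells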
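% activity derives from luminescence (CellTiter-Glo), normalised to DMSO and no-cell wells. HT-1080-IDH1KD cells, 750/well, had 48 h compound exposure at 37 °C.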
HT1080-NT tox: qHTS for induction of synthetic lethality in tumor cells producing 2HG: qHTS for the HT-1080-NT fibrosarcoma cell line; Potency, µM (top dose mostly 46.1 µM), inactives show at the top dose activity, negative = less viability, most hits filed as cytotoxic; 1.6% of 360,000 active; HT-1080-NT fibrosarcoma viability, CellTiter-Glo ATP luminescence, 48 h;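 further: NT is the 2HG producing partner of a matched IDH1 knockdown line; 0% = DMSO-treated cells and -100% = media-only wells without cells; nearly all actives have a fitted effect of over 55% in size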
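A 48-hour cytotoxicity screen used HT-1080-NT cells plated 2 hours before compound delivery. ATP-based CellTiter-Glo luminescence measured viability, normalized to DMSO and no-cell controls.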
KB-3-1 cytotox: qHTS assay for MDR1-selective chemotherapeutics: Primary screen using the parental adenocarcinoma cell KB-3-1; AID 1347075, 2019; KB-3-1 viability, CellTiter-Glo ATP luminescence, 72 h; Potency, µM (series often up to 46.1 µM), usual class: cytotoxic; 1.4% of 400,000 active; further: on the % scale 0 is the no-effect control and ±100 the full control effect; nearly all actives have a fitted effect of over 60% in size
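Cytotoxicity measured as CellTiter-Glo luminescence after 72 h at 37 C. Compound titrations were pinned onto drug-naive KB-3-1 parental adenocarcinoma cells grown in DMEM with 10% FBS, and normalized data fitted to concentration-response curves.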
MCF10A rerep: A quantitative high throughput screen for small molecules that induce DNA re-replication in MCF 10a normal breast cells; Potency, µM (top dose mostly 46.1 µM), for inactives: at the highest dose activity, positive = re-replication, most hits filed as activators; MCF 10A DNA re-replication, Hoechst nuclear intensity, 48 h; AID 624296, 2012; 2.9% of 350,000 active; further: % of control where 0% means no effect; nearly all actives have a fitted effect of over 50% in size
The depositor's hits bear a star; i = inactive; u = inconclusive; x = not tested or not shown; [ ] = dose if it differs, or a comment. Shown are actives, neighbours in structure and some others; about 8% of the full set was active somewhere. The call rests on the fitted dose curve; in most records, active means well fitted curve in the direction sought with a large enough effect; inconclusive means small, poorly fitted or top-dose-only effect, or another doubt; inactive means no such curve, though single readings can be large; an effect the other way counts as inactive or inconclusive. Potency means the concentration at half of the fitted maximal effect.

SMILES	SW480 rerep	KB-V1 cytotox	HT1080 IDH1KD tx	HT1080-NT tox	KB-3-1 cytotox	MCF10A rerep
NC[C@H](Cc1ccccc1)NCCCCC1CCCCC1	-28%	i	7%	0%	i	12%
Fc1ccc(N2CCN(c3nc4ccccc4c4nc(-c5cccnc5)nn34)CC2)cc1	x	i	x	x	i	x
COc1cc(NC(=O)CCc2c(C)nc3cc(-c4ccccc4)nn3c2C)cc(OC)c1OC	x	i	x	x	i	x
CCCn1c(CNC(=O)c2ccccc2)nc2ccccc21	-9%	23µM*	10%	11%	i	3%
CCn1c(SCc2ccc(OC)cc2)nnc1-c1ccncc1	-3%	i	-1%[9.24 µM]	-3%	i	21µM*
Cc1nc(NCC(c2ccccc2)N(C)C)c2c(C)c(C)sc2n1 (centres undefined)	-2%	u	u	-2%	u	u
Cc1cc(C)cc(NC(=S)N2CCN(Cc3ccccc3)CC2)c1	-22%	i	3%	21%	i	1%
COc1cc(CNc2ccc3[nH]c(=O)[nH]c3c2)ccc1OCc1ccc(Cl)cc1	-14%	i	-22%	-26%	i	16%
CCc1nc(Nc2ccc(OC)cc2OC)c2oc3ccccc3c2n1	u	i	15µM*	u	i	u
O=C(NCC1CCCO1)c1ccc(-c2ccccc2Cl)o1 (centres undefined)	-3%	i	2%	0%	i	-2%
Cn1c(=O)c2c(nc(CN3CCN(c4ccccc4)CC3)n2Cc2ccccc2Cl)n(C)c1=O	u	8.2µM*	0%	5%	u	u
Cc1ccc(/C=C(/C#N)C(=O)NC(C)c2ccccc2)o1 (centres undefined)	6%	18µM*	-4%	-1%	i	-4%
CCSc1nc2sc3c(c2c(=O)n1-c1ccccc1)CCN(C(C)C)C3	-1%	i	24%	20%	i	18µM*
COc1cc(OC)cc(C(=O)NNC(=O)CN2C(=O)NC3(CCCC3)C2=O)c1	-17%	i	9%	0%	i	5%
CC(=O)Nc1cccc(-c2ccnc3c2CC(C(=O)NCc2cccs2)O3)c1 (centres undefined)	x	i	0.65µM*	u	5.8µM*	x
Cc1c(Cl)c(C(=O)N2CCCc3ccccc32)nn1C	5%[9.22 µM]	i	4%	7%	i	7%
CCN(CC)c1nc(SCCOC(=O)Nc2ccccc2)nc(N(CC)CC)n1	3%	21µM*	u	u	i	9.2µM*
Cc1c(O)ccc2c3c(c(=O)oc12)CCCC3	-2%	16µM*	-1%	-2%	u	u
O=C(Nc1ccccc1)N(CCCN1CCOCC1)Cc1ccccc1F	-7%	i	4%	6%	i	-2%
O=C(Nc1ccccc1)C1=C[C@@H](C2CC2)C[C@@H](OCCCCO)O1	-11%	7.3µM*	8%	9%	i	-8%
C/C(=N\Nc1nc(C)cc(-c2ccccc2)n1)c1ccccc1	u	6.5µM*	u	-28%	i	1%
COC(=O)[C@]12CCCCC=C1N(Cc1ccc(Cl)cc1Cl)C(=O)[C@H](CC(=O)NCc1ccccc1)C2	x	i	-30%	-28%	u	x
Clc1ccc(Cn2ncc3c(NCc4ccccc4)ncnc32)cc1	u	6.5µM*	4.6µM*	5.8µM*	5.2µM*	6.5µM*
COc1ccccc1-c1cc(=O)c2c(O)ccc([N+](=O)[O-])c2o1	2%	4.6µM*	14%	5%	21µM*	-8%
COC(=O)c1ccc(-n2c(CCC(=O)O)ccc2-c2ccc(C)cc2)cc1	-6%	i	-8%	-8%	i	20%
SMILES	SW480 rerep	KB-V1 cytotox	HT1080 IDH1KD tx	HT1080-NT tox	KB-3-1 cytotox	MCF10A rerep
O=C(NC1CCCCC1)C(c1ccco1)N(C(=O)c1csnn1)C1CCCC1 (centres undefined)	-5%	16µM*	1%	-3%	i	0%
CC(=O)c1ccc(NC(=O)CN2C(=O)/C(=C/C=C/c3ccccc3)SC2=S)cc1	-8%	i	-22%	-24%	i	10µM*
Cc1c(NS(=O)(=O)c2ccccc2)c(=O)n(-c2ccccc2)n1C	-1%	i	-5%	-10%	i	7%
COc1ccc(-c2cc(C(F)(F)F)nc(N3CCCCCC3)n2)cc1	2%	i	10%	8%	i	23µM*
COc1ccc(NC(=O)Nc2ccc(OCc3ccccc3)cc2)cn1	-1%	i	-19%	-30%	i	26%
O=C(NCCc1ccccc1)c1cccc([N+](=O)[O-])c1	-5%	18µM*	9%	10%	i	-11%
Cc1ccc(NC(=O)Cn2nc(C)c(S(=O)(=O)N(C)C)c2C)cc1	0%	i	0%	22%	i	2%
O=C(CCCn1c(=O)c2sccc2n(CC(=O)OCc2ccccc2)c1=O)NCc1ccco1	0%	i	17%	-1%	i	18%
Cc1ccc(/C=N/NC(=O)NN(C)c2ncc(C(F)(F)F)cc2Cl)cc1	1%	i	u	-30%	i	27%
CCCCCOc1ccc(C(=O)NCC2(c3ccccc3)CCOCC2)cc1	3%	23µM*	u	-5%	i	22%
Cc1ccc(NC(=O)c2nnn(CC(=O)Nc3ccc4c(c3)OCO4)c2N)cc1C	-25%	i	-4%	1%	i	-2%
COc1cccc(C(=O)SC2=NCCS2)c1	0%	i	u	0%	i	15µM*
Oc1ccc(-c2n[nH]c(C(F)(F)F)c2-c2ccccc2)c(O)c1	-1%	u	10µM*	-20%	u	u
O=C(CSc1nnc2ccc(-c3ccncc3)nn12)Nc1ccc(F)cc1	0%	i	-10%	-2%	i	0%
COc1cc(CN(C(=S)NCC(=O)O)C2CCCC2)cc(OC)c1OC	-13%	i	7%	1%	i	0%
